Among all 56,000 sequences or so, about 3,400 (6.1%) were called active. No stated cut-off is given here; in the data, active = GI50 up to about 1.1 µM and inactive = higher. Only a sample is shown. Potency and affinity values are given separately.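 These data come from cells grown in 96-well plates and exposed to compound for 48 hours at five concentrations. At the GI50, growth is halved.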

For the assay, the system named is HOP-62. Description: NCI tumour cell line growth inhibition, 48 h.
In the case of “cis-Bis[[(trimethylsilyl)methyl]amino]tetrachloroplatinum(IV), CHEMBL2146191”, the GI50 is 20.6 µM.

Substance “[Bis(aminomethyl)diethylsilane]tetrachloroplatinum(IV), CHEMBL2146203” displayed a GI50 of 1.7 µM.

As to “mu-(1,7-nanodiamine-N,N')bis-(cis-aminedichloroplatimum (II)), CHEMBL2146215”, the GI50 was 7.64 µM.

Substance CISPLATIN, CHEMBL11359 displayed a GI50 of 1.82 µM.

“[Bis(aminomethyl)dimethylsilane]tetrachloroplatinum(IV), CHEMBL2146190”: the GI50 was determined as 6.61 µM.

Substance “[Bis(aminomethyl)tetramethylenesilane]tetrachloropaltinum(IV), CHEMBL2146189” returned a GI50 of 6.32 µM.

In the case of “[Bis(aminomethyl)dimethylsilane]dichloroplatinum (II), CHEMBL2146201”, the GI50 was 35.3 µM.

As for “[Bis(aminomethyl)tetramethylenesilane]dichloropaltinum(II), CHEMBL2146205”, the GI50 was 39.7 µM.

Regarding “[Bis(aminomethyl)ethylmethylsilane]tetrachloroplatinum(IV), CHEMBL2146192”, the GI50 is 4.91 µM.

The substance “[Bis(aminomethyl)pentamethylenesilane]tetrachloropaltinum(IV), CHEMBL2146204” displayed a GI50 of 1.55 µM.

Consider “[Bis(aminomethyl)pentamethylenesilane]dichloropaltinum(II), CHEMBL2146202”, for which the GI50 stood at 2.33 µM.

These data come from ChEMBL document CHEMBL1201862, “PubChem BioAssay data set” (2004).
